Measured values published in PubChem BioAssay (NCATS).
Results filed as inconclusive are left out. The source made the active and inactive calls. Calls come from the whole dose curve; as a rule, active = well fitted curve in the direction sought with a large enough effect; inconclusive = small, poorly fitted or top-dose-only effect, or another doubt; inactive = no such curve, though single readings can be large; an effect the other way counts as inactive or inconclusive. Starred links: 1 amine or outer side, 2 acyl side, 3 side chain; linkers in the order of their positions; H or OH if unused. Positions of bridges follow the written chain, without caps; N, C: chain ends. Non-standard residues stand in square brackets, D forms with d. Residues, ends and D or L forms follow the SMILES beside them. Chains are numbered I, II in the order given. Actinocin(9to1) = Cc1c2oc3c(C)ccc(C(=O)[*:1])c3nc-2c(C(=O)[*:2])c(N)c1=O; NMeV = CN[CH](C(=O)O)C(C)C; Sar = CNCC(=O)O

Tests used:
[1] = BET inhibitor-based combinations targeting novel dependencies in MECOM-rearranged (r) AML: OCI-AML3 cell line (AID 2202232); conditions: Potency: OCI-AML3 viability; note: nearly all actives have a fitted effect of over 35% in size
Procedure, shortened: (§1)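 Here, 11-point titrations of each agent were applied to 500 seeded cells and incubated 48 hr; CellTiter-Glo signal, scaled against DMSO and empty wells, was integrated as AUC, then Z-scored within the individual line.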

[2] = BET inhibitor-based combinations targeting novel dependencies in MECOM-rearranged (r) AML: MV-4-11 cell line (AID 2202233); note: nearly all actives have a fitted effect of over 45% in size
Procedure, shortened: (§2)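 Normalized to DMSO and empty-well controls, the luminescence data from CellTiter-Glo after 48 hr drug exposure were fitted across 11 concentrations. Reported metrics are area under the dose-response curve and its Z-transformed form.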

[3] = BET inhibitor-based combinations targeting novel dependencies in MECOM-rearranged (r) AML: HNT-34 cell line (AID 2202234); note: nearly all actives have a fitted effect of over 35% in size
Procedure, shortened: as §2

[4] = BET inhibitor-based combinations targeting novel dependencies in MECOM-rearranged (r) AML: UCSD-AML1 cell line (AID 2202235); note: nearly all actives have a fitted effect of over 40% in size
Procedure, shortened: as §2

[5] = BET inhibitor-based combinations targeting novel dependencies in MECOM-rearranged (r) AML: AML-191 cell line (AID 2202236; note: nearly all actives have a fitted effect of over 35% in size)
Procedure, shortened: as §1

[6] = BET inhibitor-based combinations targeting novel dependencies in MECOM-rearranged (r) AML: AML-194 cell line (AID 2202237; note: nearly all actives have a fitted effect of over 40% in size)
Procedure, shortened: as §1
Potency is the fitted concentration of half-maximal effect.

Compound	Potency [1]	Potency [2]	Potency [3]	Potency [4]	Potency [5]	Potency [6]
COc1cc(C(N)=O)ccc1NC(=O)[C@@H]1N[C@@H](CC(C)(C)C)[C@@]2(C(=O)Nc3cc(Cl)ccc32)[C@H]1c1cccc(Cl)c1F	0.934 µM (active)	0.0934 µM (active)	0.148 µM (active)	0.209 µM (active)	0.468 µM (active)	0.59 µM (active)
Nc1ncccc1-c1nc2ccc(-c3ccccc3)nc2n1-c1ccc(C2(N)CCC2)cc1	18.6 µM (active)	11.8 µM (active)	16.6 µM (active)	16.6 µM (active)	18.6 µM (active)	29.5 µM (active)
CCC(C(=O)O)C1CCC(C)C(C(C)C(O)C(C)C(=O)C(CC)C2OC3(C=CC(O)[C@@]4(CC[C@](C)(C5CC[C@@](O)(CC)C(C)O5)O4)O3)C(C)CC2C)O1 (some centres not stated)	1.48 µM (active)	1.66 µM (active)	0.525 µM (active)	13.2 µM (active)	2.35 µM (active)	1.18 µM (active)
CC(C)C[C@H](NC(=O)c1cc2ccccc2s1)C(=O)N1CCN(C(=O)[C@H](CO)NS(=O)(=O)c2ccc(Cl)cc2Cl)CC1	18.6 µM (active)	23.5 µM (active)	26.3 µM (active)	inactive		
CC(C)n1c(/C=C/[C@H](O)C[C@H](O)CC(=O)O)c(-c2ccc(F)cc2)c2ccccc21	3.32 µM (active)	11.8 µM (active)	8.33 µM (active)	11.8 µM (active)		
Cc1cc(I)ccc1Nc1c(C(=O)NOCC2CC2)cc(F)c(F)c1F	1.66 µM (active)	16.6 µM (active)	14.8 µM (active)	5.9 µM (active)	16.6 µM (active)	20.9 µM (active)
Nc1n[n+]([O-])c2ccccc2[n+]1[O-]	18.6 µM (active)	13.2 µM (active)	16.6 µM (active)	inactive	18.6 µM (active)	
Cc1c2oc3c(C)ccc(C(=O)NC4C(=O)NC(C(C)C)C(=O)N5CCCC5C(=O)N(C)CC(=O)N(C)C(C(C)C)C(=O)OC4C)c3nc-2c(C(=O)NC2C(=O)NC(C(C)C)C(=O)N3CCCC3C(=O)N(C)CC(=O)N(C)C(C(C)C)C(=O)OC2C)c(N)c1=O (configuration not stated) (I: TVP[Sar][NMeV] / II: TVP[Sar][NMeV]; ester I:1-I:C, II:1-II:C; linker I:N-II:N via Actinocin(9to1); configuration not given here)	0.0032 µM (active)	0.0014 µM (active)	0.0057 µM (active)	0.0032 µM (active)	0.0102 µM (active)	0.0115 µM (active)
C=C1CC[C@@H]2[C@](C)(CO)[C@H](O)CC[C@@]2(C)[C@@H]1C/C=C1/C(=O)OC[C@H]1O	3.72 µM (active)	2.95 µM (active)	5.25 µM (active)	10.5 µM (active)	5.9 µM (active)	9.34 µM (active)
CC[C@@H](Oc1cccc(CN(CCCOc2ccc(OC)cc2)c2nc3ccccc3o2)c1)C(=O)O	inactive	inactive	inactive	inactive	inactive	
Nc1nc2c(c(=O)[nH]1)N1CN(c3ccc(C(=O)N[C@@H](CCC(=O)O)C(=O)O)cc3)CC1CN2 (some centres not stated)	1.66 µM (active)	1.05 µM (active)	9.34 µM (active)	0.934 µM (active)		
CCCN(CCC)C(=O)C1=Cc2ccc(-c3ccc(C(=O)N4CCCC4)cc3)cc2N=C(N)C1	16.6 µM (active)	16.6 µM (active)	18.6 µM (active)	inactive	18.6 µM (active)	26.3 µM (active)
OC1CCC(Oc2cccc3cnc(Nc4ccc5nc[nH]c5c4)nc23)CC1 (configuration not stated)	1.48 µM (active)	0.0525 µM (active)	0.934 µM (active)	0.934 µM (active)	0.833 µM (active)	1.32 µM (active)
COc1ccc(S(=O)(=O)N(CCO)c2ccccc2CN(C)C/C=C/c2ccc(Cl)cc2)cc1	14.8 µM (active)	18.6 µM (active)	13.2 µM (active)	16.6 µM (active)	14.8 µM (active)	18.6 µM (active)
CC(C)(C)C(=O)N1N=CC[C@H]1c1ccccc1	inactive	inactive	inactive	inactive	inactive	inactive
C/C(=C\c1csc(C)n1)[C@@H]1C[C@@H]2O[C@]2(C)CCC[C@H](C)[C@H](O)[C@@H](C)C(=O)C(C)(C)[C@@H](O)CC(=O)N1	0.0209 µM (active)	0.0332 µM (active)	0.0148 µM (active)	0.0166 µM (active)		0.0295 µM (active)
C=CCNC1=C2C[C@@H](C)C[C@H](OC)[C@H](O)[C@@H](C)/C=C(\C)[C@H](OC(N)=O)[C@@H](OC)/C=C\C=C(/C)C(=O)NC(=CC1=O)C2=O	10.5 µM (active)	1.86 µM (active)	11.8 µM (active)	10.5 µM (active)	18.6 µM (active)	16.6 µM (active)
Cc1ccc2nc(NCCN)c3ncc(C)n3c2c1	9.34 µM (active)	4.68 µM (active)	8.33 µM (active)	7.42 µM (active)	5.9 µM (active)	8.33 µM (active)
CC(C)Oc1ccc(-c2nn([C@@H](C)c3oc4ccc(F)cc4c(=O)c3-c3cccc(F)c3)c3ncnc(N)c23)cc1F	11.8 µM (active)	16.6 µM (active)	20.9 µM (active)	inactive		
Nc1ccn([C@@H]2O[C@H](CO)[C@@H](O)C2O)c(=O)n1 (some centres not stated)	3.32 µM (active)	0.833 µM (active)	0.0742 µM (active)	0.0295 µM (active)	0.0742 µM (active)	0.0525 µM (active)

Compound	Potency [1]	Potency [2]	Potency [3]	Potency [4]	Potency [5]	Potency [6]
CC(C)(C)C[C@H]1N[C@@H](C(=O)NC2CCC(O)CC2)[C@H](c2cccc(Cl)c2F)[C@@]12C(=O)Nc1cc(Cl)ccc12 (some centres not stated)	4.17 µM (active)	0.742 µM (active)	0.934 µM (active)	1.66 µM (active)	2.35 µM (active)	3.32 µM (active)
CCOC(=O)c1c(CSc2ccccc2)n(C)c2cc(Br)c(O)c(CN(C)C)c12	11.8 µM (active)	18.6 µM (active)	11.8 µM (active)			
Cc1ccc(-c2nn(C(C)(C)CNC(=O)c3ccncc3)c3ncnc(N)c23)cc1	16.6 µM (active)	11.8 µM (active)	8.33 µM (active)	7.42 µM (active)		
CC(C)(O)C1CCC(Nc2ccc3ncc(-c4cccc(C(F)(F)F)c4)n3n2)CC1 (configuration not stated)	11.8 µM (active)	3.32 µM (active)	6.61 µM (active)	6.61 µM (active)	5.9 µM (active)	
CN(C)c1ccc(C(=O)NCCCCCCC(=O)NO)cc1	0.833 µM (active)	0.59 µM (active)	1.18 µM (active)	1.05 µM (active)	1.18 µM (active)	
CN(Cc1ccc(/C=C/C(=O)NO)cc1)CC12CC3CC(CC(C3)C1)C2	0.148 µM (active)	0.0934 µM (active)	0.148 µM (active)	0.132 µM (active)	0.148 µM (active)	
CN(CCOc1ccc(C[C@H](Nc2ccccc2C(=O)c2ccccc2)C(=O)O)cc1)c1ccccn1	inactive	inactive	inactive	inactive	inactive	inactive
Cc1ncc(NC(=O)c2cccc(C(F)(F)F)c2)cc1-c1cnc(OC2CCOCC2)c(N2CCOCC2)c1	0.0833 µM (active)	16.6 µM (active)	6.61 µM (active)	8.33 µM (active)	11.8 µM (active)	
COC1(c2sc3c(N4CCOCC4)nc(-c4cnc(N)nc4)nc3c2C)COC1	0.525 µM (active)	0.59 µM (active)	0.468 µM (active)	0.186 µM (active)		
CCOC(=O)N[C@@H]1CC[C@@H]2[C@@H](C1)C[C@H]1C(=O)O[C@H](C)[C@H]1[C@H]2/C=C/c1ccc(-c2cccc(F)c2)cn1	14.8 µM (active)	26.3 µM (active)		inactive	inactive	
CCCCc1ccc2nc(NC(=O)OC)[nH]c2c1	0.148 µM (active)	0.186 µM (active)		0.118 µM (active)	0.118 µM (active)	0.105 µM (active)
CC/C(=C(/c1ccc(O)cc1)c1ccc(OCCNC)cc1)c1ccccc1	14.8 µM (active)	8.33 µM (active)	23.5 µM (active)		13.2 µM (active)	
NC(=O)c1ccc2nc(-c3ccc(C4(N)CCC4)cc3)c(-c3ccccc3)n2n1	13.2 µM (active)	4.17 µM (active)		3.72 µM (active)		
C[C@]12CCCN1CC1=NNC(=O)c3cc(F)cc4[nH]c2c1c34	20.9 µM (active)	2.63 µM (active)	5.9 µM (active)		18.6 µM (active)	
COC(=O)Nc1nc2ccc(S(=O)c3ccccc3)cc2[nH]1 (configuration not stated)	26.3 µM (active)	16.6 µM (active)		7.42 µM (active)	6.61 µM (active)	7.42 µM (active)
CC1(C)O[C@@H]2C[C@H]3[C@@H]4CCC5=CC(=O)C=C[C@]5(C)[C@H]4[C@@H](O)C[C@]3(C)[C@]2(C(=O)CO)O1	inactive	inactive	inactive		inactive	0.332 µM (active)
COc1ccc2c(c1)c(C1=C(c3c[nH]c4ccccc34)C(=O)NC1=O)cn2CCCN(C)C	20.9 µM (active)	0.372 µM (active)	16.6 µM (active)		23.5 µM (active)	23.5 µM (active)
[O-][n+]1cccc(-c2nc3c(Cl)cccc3cc2[C@@H](Nc2ncnc3cccnc23)C(F)(F)F)c1	5.25 µM (active)	8.33 µM (active)		6.61 µM (active)		
N#CCC1(n2cc(-c3ncnc4[nH]ccc34)cn2)CN(C2CCN(C(=O)c3ccnc(C(F)(F)F)c3F)CC2)C1	1.66 µM (active)	16.6 µM (active)		3.72 µM (active)		
O=C(Nc1ncc(SCCN2CCCC2)s1)[C@]1(c2ccc(S(=O)(=O)C3CC3)cc2)C[C@H]1C1CCCCC1	20.9 µM (active)	11.8 µM (active)	23.5 µM (active)		18.6 µM (active)	
